# Where “and” joins values, the source holds several entries; their conditions need not be identical. Identical values can stand only once. Records with an inconclusive call do not appear. Calls of active or inactive are those of the source. The call rests on the fitted dose curve; in most records, active means well fitted inhibition curve with a large enough effect in the repeat runs; inconclusive means weak or mixed curves; inactive means no such curve, though single readings can be large or run the other way.
# Target: Cytochrome P450 2C9 (Homo sapiens) (UniProt P11712)
# Assay: Cytochrome P450 Family 2 Subfamily C Member 9 (CYP2C9) small molecule antagonists: luciferase reporter qHTS assay (AID 1671198); further: nearly all actives have a fitted effect of over 50% in size
# Details: P450-Glo CYP2C9 enzyme assay, luciferin luminescence; series mostly up to 115 µM
# Summary of the method: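 CYP2C9 activity was measured with a P450-Glo proluciferin substrate. Enzyme–substrate mix was held with compound for 10 min at room temperature, then NADPH regeneration solution was added for 1 h at 37C. Luciferin product was read as luminescence.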
# Potency means the concentration at half of the fitted maximal effect.
# Sequence of Cytochrome P450 2C9 (Homo sapiens) (P11712 whole entry, looked up): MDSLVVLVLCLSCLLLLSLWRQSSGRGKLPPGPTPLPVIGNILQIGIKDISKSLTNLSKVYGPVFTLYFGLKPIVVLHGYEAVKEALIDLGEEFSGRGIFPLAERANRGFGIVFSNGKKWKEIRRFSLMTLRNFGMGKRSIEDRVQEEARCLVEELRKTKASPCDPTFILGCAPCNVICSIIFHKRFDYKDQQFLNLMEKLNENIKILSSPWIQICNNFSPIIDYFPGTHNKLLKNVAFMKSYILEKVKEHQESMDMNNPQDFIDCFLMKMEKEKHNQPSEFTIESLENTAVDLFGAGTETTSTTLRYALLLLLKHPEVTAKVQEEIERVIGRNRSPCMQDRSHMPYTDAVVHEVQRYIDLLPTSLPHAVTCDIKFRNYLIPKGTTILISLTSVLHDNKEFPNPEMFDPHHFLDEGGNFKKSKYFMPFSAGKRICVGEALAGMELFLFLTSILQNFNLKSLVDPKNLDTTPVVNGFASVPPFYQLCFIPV
row,SMILES,Potency
1,CC(=O)c1ccc(S(=O)(=O)NC(=O)NC2CCCCC2)cc1,31.6 µM (active) and 31.7 µM (active) and 17.4 µM (active)
2,CC1=C(/C=C/C(C)=C/C=C/C(C)=C/C(=O)O)C(C)(C)CCC1,71.1 µM (active) and 39.9 µM (active) and 34.7 µM (active)
3,CCCCOCCOCCOC(C)=O,inactive
4,CC(=O)CCC(C)C,inactive
5,CC(C)(C)CC(C)(C)c1ccc(O)c(-n2nc3ccccc3n2)c1,20.3 µM (active) and 10 µM (active) and 12.3 µM (active)
6,CC(=O)Oc1ccccc1C(=O)O,inactive
7,Nc1ccc(N=Nc2ccccc2)c(N)n1,20.1 µM (active) and 28.3 µM (active) and 17.4 µM (active)
8,COc1cc2c(c(OC)c1OC)-c1ccc(OC)c(=O)cc1[C@@H](NC(C)=O)CC2,inactive
9,NCCNc1cccc2ccccc12,20 µM (active) and 31 µM (active) and 27.5 µM (active)
10,CCCCCCCC(=O)OCC(O)CO (configuration not stated),inactive
11,CC1=NN(c2ccccc2)C(=O)C1,11.3 µM (active) and 11.2 µM (active) and 17.4 µM (active)
12,N[C@@H](Cc1c[nH]c2ccccc12)C(=O)O,71.1 µM (active)
